Reference: PubChem BioAssay (Tox21)
Results filed as inconclusive are left out. A number with no mark means an inactive call. Calls of active or inactive are those of the source. Calls come from the whole dose curve; as a rule, active = well fitted cell-killing curve with a large enough effect in the repeat runs; inconclusive = weak or mixed curves; inactive = flat fitted curve, though single readings scatter.

assay: qHTS RealTime-Glo MT Cell Viability Assay in HepG2 cells - 24 hour (AID 1224867); details: RealTime-Glo luminescence; series mostly up to 76.8 µM; activity change, negative = cytotoxicity: at the top concentration; note: nearly all actives have a fitted effect of over 50% in size
Source text: U.S. Tox21 Program National Center for Advancing Translational Sciences [NCATS] NIH Chemical Genomics Center [NCGC] U.S. Environmental Protection Agency [EPA] National Institutes of Environmental Health Sciences [NIEHS] National Toxicology Program [NTP] U.S. Food and Drug Administration [FDA] Tox21 Assay Overview: Measure of cell viability is critical in the cell-base assay. Analysis of cell viability is necessary for the characterization of cell responses to cytotoxic drugs and environmental stress. A RealTime-Glo MT Cell Viability Assay to monitor cell viability in real time of continues cell culture during 40 hours of compound treatment was used to screen Tox21 10K library compounds in HepG2 cells. The RealTime-Glo MT Cell Viability Assay is a nonlytic, homogeneous, bioluminescent method to measure cell viability in real time using a simple, plate-based method. The assay involves adding NanoLuc luciferase and a cell-permeant prosubstrate to cells in culture. Viable cells reduce the proprietary prosubstrate to generate a substrate for NanoLuc luciferase. This substrate diffuses from cells into the surrounding culture medium, where it is rapidly used by the NanoLuc Enzyme to produce a luminescent signal. The signal correlates with the number of viable cells, making the assay well suited for cytotoxicity studies.
Tox21 Assay Protocol Summary: The mixture of HepG2 cell suspension and reagents were dispensed at 600cells/6 ul/well in 1536-well tissue culture treated black solid bottom plates using a Multidrop dispenser. After the assay plates were incubated at a 37 C/5% CO2 incubator for 5 hours, 23 nL of compounds dissolved in DMSO, positive and negative controls was transferred to the assay plate by a pintool work station. The plates were incubated at 37 C for 40 hours. The luminescence intensity were measured at 0h, 8h, 16h, 24h, 32h and 40h time points using ViewLux plate reader during compound treatment.
% is set by controls: 0 for no effect and ±100 for the full control effect; potency is the fitted concentration of half-maximal effect.

SMILES | activity change, negative = cytotoxicity | Potency
CCC(CC)Nc1ccc(C)c(C)c1 | 1.42% | 
CC(COCCO)OCCO (stereo not given) | 1.8% | 
c1ccc(-c2ccccn2)nc1 | 1.56% | 
Nc1c(CC(=O)O)cccc1C(=O)c1ccc(Br)cc1 | 8.54% [at 35.3 µM] | 
C=CCOc1ccccc1OCC(O)CNC(C)C (stereo not given) | 1.65% [at 35.3 µM] | 
CCCCC(CC)COC(=O)CCCCCCCCC(=O)OCC(CC)CCCC (stereo not given) | 5.13% | 
CC(=O)NO | -2.76% [at 35.3 µM] | 
COC(C)(C)CCO | 0.318% | 
CCCCCCCCCCCCCCOS(=O)(=O)O | 1.94% | 
CCOC(=O)Cc1cccc2ccccc12 | -2.22% | 
C=CC1CC2C=CC1C2 (stereo not given) | -0.68% | 
CN(C)CCN(Cc1ccsc1)c1ccccn1 | 0.525% [at 35.3 µM] | 
Nc1ccc(N)c2c1C(=O)c1ccccc1C2=O | -17.2% | 
NC(N)=NCCC[C@H](N)C(=O)O | 3.74% [at 6.97 µM] | 
OCCN1CCN(CCCN2c3ccccc3C=Cc3ccccc32)CC1 | -1.99% [at 35.3 µM] | 
CCN(CC)CCOC(=O)C(Cc1cccc2ccccc12)CC1CCCO1 (stereo not given) | -4.63% [at 35.3 µM] | 
C=C(C)C(=O)OCCO | 0.76% | 
COc1ccc(C(=O)N2CCN(CC(=O)N3CCOCC3)CC2)cc1 | 3.23% [at 35.3 µM] | 
C/C=C/C(=O)CC | 0.602% [at 15.8 µM] | 
NC(=O)C(c1ccccc1)(c1ccccc1)[C@@H]1CCN(CCc2ccc3c(c2)CCO3)C1 | -7.77% [at 35.3 µM] | 

SMILES | activity change, negative = cytotoxicity | Potency
COC(C)OC | 1.57% | 
O=C(O)C1(C(=O)O)CCC1.[NH2-].[NH2-].[Pt+2] | 1.08% [at 35.3 µM] | 
CCN(CC)CCNC(=O)c1cc(Br)c(N)cc1OC | 1.79% [at 35.3 µM] | 
COc1ccc(C)cc1[N+](=O)[O-] | 1.89% | 
CC1=CC[C@H](C(C)C)C=C1 | -0.445% | 
CN1Cc2cc(C(=O)N3CCC(C4CCNCC4)CC3)ccc2NC(CC(=O)O)C1=O (stereo not given) | 0.0061% [at 35.3 µM] | 
O=C(O)c1ccc(S(=O)(=O)O)cc1C(=O)O | -5.5% | 
O=C(CS)Nc1ccccc1 | -11.9% [at 35.3 µM] | 
CN1C[C@H]2c3ccccc3Oc3ccc(Cl)cc3[C@@H]2C1 | -14.1% [at 35.3 µM] | 
Clc1ccc(Cn2c(CN3CCCC3)nc3ccccc32)cc1 | -23.7% [at 35.3 µM] | 
CCCCCCCN | -0.252% | 
CCCCCCCCO[C@@H]1O[C@H](CO)[C@@H](O)[C@H](O)[C@H]1O | 0.588% | 
C=C(C)C(=O)OCC | 0.581% | 
C/C=C/C=C/CO | -3.16% | 
CC(CSC(=O)c1ccccc1)C(=O)N1C[C@@H](Sc2ccccc2)C[C@H]1C(=O)O (stereo not given in full) | 3.68% [at 15.8 µM] | 
O=C(OCCc1ccccc1)c1ccccc1 | -0.0689% | 
CC1OC(=O)C(C)OC1=O (stereo not given) | 4.39% | 
CCCOC(C(=O)OC1CCN(C)CC1)(c1ccccc1)c1ccccc1 | -21.5% [at 35.3 µM] | 
C=CC(=O)OCCOCCOCCOCCOC(=O)C=C |  | 43.2 µM (active)
CC(C)=CCC/C(C)=C/CC/C(C)=C/CO | -2.63% | 
